Data taken from PubChem BioAssay AID1578 (Sanford-Burnham Center for Chemical Genomics, 2009).
Screen size: about 290,000 compounds; about 3,000 (1%) were called active. No stated cut-off is given here; in the data, active means inhibition mostly above about 36% (no sharp cut-off); inactive means mostly below about 34%. Shown is part of a subset that was picked to be rich in actives.

Experiment: inhibition of NOD1-driven NF-kB reporter – cell-based, luminescence, uHTS, primary screen (AID 1578);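 further: HEK-293T reporter cells stimulated with the NOD1 agonist gamma-tri-DAP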
Settings: NOD1-driven NF-kB luciferase reporter cells, at 4 µM, hits give high values

inhibition, inactive:
CC(C)(C)c1nnc(N/N=C/c2ccc(Br)cc2)n(N)c1=O -33.2%, Cc1cc(CNC(=O)c2ccc(C)c([N+](=O)[O-])c2)c2ccccc2n1 26.1%, O=C(c1ccc(Br)cc1)C1CCc2occc2C1=O (configuration not stated) -29.8%, COc1ccc(N)cc1S(=O)(=O)Nc1ccccc1Cl 9.1%, C=CCN(C(=O)CSc1nc2[nH]ncc2c(=O)n1-c1ccccc1OC)c1ccccc1 -29%, CCC(=O)c1c(OCc2ccccc2)ccc2c(C)cc(=O)oc12 3.9%, O=C(Nc1ccccc1)c1ccc(Nc2c([N+](=O)[O-])cc([N+](=O)[O-])c3ccccc23)cc1 -8.1%, COc1cc(O)c2c(c1)OC(C)(C)CC2=O 5.2%, O=C(C[N+]1(CC#Cc2ccccc2)CCCCC1)c1ccc(Cl)cc1 -15.6%, Cc1ccnc(Cc2ccccc2)n1 -4.5%, CCCCCNC(=O)c1c[nH]c2ccc(S(=O)(=O)N3CCC4(CC3)OCCO4)cc2c1=O -39.2%, CCN1C(=O)N(CC)C2NC(=S)NC21 (configuration not stated) 8.6%, CC(C)CCN1C(=O)c2ccccc2C1C(=O)NCc1cccnc1 (configuration not stated) 7.5%, COC(=O)Cc1ccc(NC(=S)NCc2ccccc2OC)cc1 -14.6%, COCCCNC(=O)C(=O)Nc1cc2c3c(c1)CCC(=O)N3CCC2 19.6%, Cc1cc(C(=O)NC2CCCCC2C)c2ccccc2n1 (configuration not stated) 1.8%, COc1ccc(-c2oc(NC(C)=O)c(C#N)c2-c2ccc(OC)cc2)cc1 11.7%, COc1cc(CNc2ccc(C(=O)O)cc2)cc(Br)c1OCC(=O)NC(C)(C)C -27.4%, COCCNC(=S)N/N=C/c1ccccc1C(=O)O -17.1%, C=CCN1C(=O)/C(=C2/C(=O)N(CC(=O)O)c3ccccc32)S/C1=N/c1nccs1 -5.4%, COCc1cc(C)nc(SCc2ccc([N+](=O)[O-])cc2)c1C#N 9.9%, CCOC(=O)c1c(/N=C/c2ccccc2O)sc2c1CCC2 8.8%, Cc1n[nH]c(C)c1CCCCOc1ccc([N+](=O)[O-])cc1 -1.4%, Cc1cc(C)cc(NC2=C(N)C(=O)c3ccccc3C2=O)c1 -4.5%, Cc1cc2oc(=O)cc(CN3CCOCC3)c2cc1Cl 6.3%, CCCCOCCCNC1=NCCCCC1 -5.9%, COc1ccc(CCNC(=O)CCS(=O)(=O)c2ccc3c(c2)oc(=O)n3C)cc1OC -25.6%, O=C(NCc1nnc(SCC(=O)N2CCCC2)o1)c1ccccc1 -0.1%, CN1CCN(c2ncnc3c2cnn3-c2ccc(Cl)cc2)CC1 -13.8%, CCN1CCSc2ccc(C(=O)Nc3ccc(NC(C)=O)cc3)cc21 4%, Nc1nc(Cl)nc(N(c2ccccc2)c2ccccc2)n1 -8.3%, Cc1cc(Nc2ccccc2)nc(NCc2ccccc2)n1 52.7%, CC(C)n1cc(CN2CCC(n3nccc3NC(=O)CCCc3ccccc3)CC2)cn1 -24.8%, COc1ccc2cc(C(=O)/C=C/c3cc(OC)c(O)c(OC)c3)ccc2c1 62.6%, CC1(C)Cc2c(sc3[nH]c(=S)n(Cc4ccccc4)c(=O)c23)CO1 -3.1%, CCCCn1c(SCC(=O)Nc2cc(C(F)(F)F)ccc2Cl)nnc1C(CC)N(C)C (configuration not stated) -47.6%, Cc1ccc(-c2nc(NCc3ccco3)n(S(C)(=O)=O)n2)cc1 -21.9%, O=C(O)c1cccc(CN2C(=O)S/C(=C/c3ccccc3[N+](=O)[O-])C2=O)c1 3.9%, Cc1ccc([N+](=O)[O-])cc1NC(=O)CN(C1CCCCC1)S(=O)(=O)c1ccc(Cl)cc1 -5%, c1cncc(-c2nnc(C3CCCCC3)o2)c1 11.8%, Cc1ccsc1/C=N\NC(=O)Cn1nnc2ccccc21 -9.3%, Cc1ccc(C)c(NC(=O)C2CC(O)CN2C(=O)OCc2ccccc2)c1 (configuration not stated) 4.8%, O=Cc1cn(CCC(=O)O)nc1-c1cccc2ccccc12 -38.4%, Oc1ccc(Cc2ncc(C(F)(F)F)cc2Cl)cc1 5.6%, Cc1sc(NC(=O)CSc2nc(O)cc(=O)[nH]2)nc1-c1ccccc1 -24.3%, c1ccc(CCn2nnnc2C(c2cccs2)N2CCN(Cc3ccc4c(c3)OCO4)CC2)cc1 (configuration not stated) -12.4%, CC(C)CN=C(NS(=O)(=O)c1ccccc1)C(Cl)(Cl)Cl 34.3%, CCOc1ccc(C(=O)NCCC(=O)N2CCC3(CC2)NCCc2[nH]cnc23)cc1 -23.8%, COc1cc(/C=N/NC(=O)C2C3CCCCC32C)cc(Br)c1O (configuration not stated) 6.5%, Cc1nc2ccccn2c1C(=O)N=Nc1c(O)[nH]c2ccccc12 11.6%, Cc1cccc(NC(=O)CSC2=NN3CCCC(=O)N=C3S2)c1C 7.2%, O=[N+]([O-])c1ccccc1/C=N/Nc1nnc(-c2ccccc2)c(-c2ccccc2)n1 -36.7%, O=C(COc1ccc(S(=O)(=O)N2CCOCC2)cc1Cl)NCc1ccccn1 -57.1%, COc1ccc(OC)c(-c2cc(C(=O)NCCN3CCOCC3)no2)c1 -5.6%, Cc1c(OCC(=O)NCCCn2ccnc2)ccc2c3c(c(=O)oc12)CCC3 -17.1%, O=C(Cn1c(=O)oc2cc(S(=O)(=O)N3CCCC3)ccc21)Nc1ccc(C(F)(F)F)cc1 8.8%, O=C(Cc1ccc(F)cc1)NCCc1cnc[nH]1 -7.3%, CCc1ccc(NC(=S)N2CCN(S(=O)(=O)c3ccccc3)CC2)cc1 -13.5%, COc1ccc(CNc2ncnc3sccc23)cc1 41.7%, O=C(Nc1ccc(-c2nc3ccccc3o2)cc1)c1cccnc1 -1.6%, O=C(Nc1ccccn1)c1ccc(C(=O)Nc2ccccn2)cc1 -5.1%, COc1ccc(C(=O)Oc2ccc(N(C)S(=O)(=O)c3ccccc3)cc2)cc1[N+](=O)[O-] 8.9%, Cc1ccc(C2=C(O)c3ccccc3C(=O)C2=O)cc1 -31.4%, C/C(=N\NC(=O)c1ccc(COc2ccccc2)cc1)c1ccncc1 -26.5%, Cn1cc2ccc([N+](=O)[O-])cc2n1 -6.5%, O=C(CN1C(=O)/C(=C/c2ccccc2F)Sc2ccccc21)NCCCN1CCOCC1 -19.9%, CCOC(=O)c1ccc(N2C(=O)CC(C)(CC)CC2=O)cc1 -5%, COc1ccc(N2CCN(C(=O)C(C)(C)Oc3ccc(Cl)cc3)CC2)cc1 -14.6%, CC(C)OC(=O)CC(=O)CSc1nc2c(cc1C#N)CCCCC2 -26.3%, CC(Cc1ccccc1)C(=O)NCc1ccncc1 (configuration not stated) -26.7%, c1ccc(CCNc2ncnc3nc[nH]c23)cc1 16.7%, CC(=O)Nc1ccc(S(=O)(=O)N2CCN(c3ncccn3)CC2)cc1 -2%, CC(=O)c1ccc(OCC(=O)NC(=O)NC2CCCCC2)cc1 6.2%, CCn1nc([N+](=O)[O-])c(C(C#N)c2nc3ccccc3n2C)c(Cl)c1=O (configuration not stated) 32%, CCOC(=O)c1c(O)c(O)c(C(=O)OCC)n1-c1ccccc1 -8.7%, O=c1c2[nH]c3ccc(F)cc3c2ncn1CCC1=CCCCC1 -0.7%, CC(C)C(=O)N1CCC2(CC1)Oc1ccc(Cl)cc1C(=O)C21CC(c2ccc(Cl)cc2)=NO1 (configuration not stated) -3.8%, CC(C)(Cc1ccc(O)cc1)NC(=O)c1ccccc1 43.7%, COc1ccc(Cl)cc1C(=O)Nc1cccc2ncccc12 13.1%, COc1ccc(OCC(=O)N/N=c2\oc3c(OC)cccc3cc2C(N)=O)cc1 -30.3%, O=C(N/N=C\c1ccc(Cl)s1)C1COc2ccccc2O1 (configuration not stated) -4.2%, Cc1cc(=O)oc2c(C)c(OCC(=O)N3CC[C@@]4(O)CCCC[C@H]4C3)ccc12 -30.1%, Cc1ccc(C(=O)Nc2cccnc2Cl)cc1Cl -74.4%, O=C(C1=NNCC1c1ccccc1)C1CO1 (configuration not stated) -5.4%, COc1cc(OC)cc(C(=O)Nn2cc(C(=O)Nc3ccccc3F)c3ccccc3c2=O)c1 -16.8%, COCCNC(=O)C(c1ccc(C)o1)N(C(=O)C(=O)NC1CCCCC1)c1ccc(F)cc1 (configuration not stated) -37.3%

inhibition, active:
CC(NC(=O)Cn1ncc(Cl)c(Cl)c1=O)C12CC3CC(CC(C3)C1)C2 (configuration not stated) 87%, COc1cc2c(cc1OC)CN(C(=O)CSc1nc(C)cc(C)c1C#N)CC2 54.2%, O/C=c1\ccc2cccc3nc(C(F)(F)F)nc1c23 38%, O=S(=O)(Nc1cc(Sc2cccc3cccnc23)c(O)c2ccccc12)c1ccccc1 109%, Cc1ccc2ccc3ccc(C)nc3c2n1 44.3%, O=C(CNC(=O)c1ccc2c(c1)OCO2)N/N=C(Br)/C=C/c1ccccc1 80%, CCn1nc(C)cc1-c1nnc(Sc2ncc([N+](=O)[O-])s2)n1C 35.4%, O=C1NC(=S)S/C1=C\C=C\c1ccc([N+](=O)[O-])o1 39.6%, CCOc1ccc2nc(Cl)c(/C=C/C(=O)c3ccco3)cc2c1 69.3%, COc1ccc2c(c1)c1nc3n(c(=O)c1n2CC(=O)Nc1cc(C)[nH]n1)CCS3 63.4%, CCc1nc(Nc2ccc(OC)c(OC)c2)c2nnn(Cc3ccccc3Cl)c2n1 58.7%
